This is a sample that favours compounds with a hit; in the whole collection about 7.3% have one here.
Rab9 prom act: activates the Rab9 promoter; Huh7 Rab9 promoter-luciferase reporter, luminescence, 24 h; Potency, µM (highest dose often 9.22 µM), inactives show at the highest dose activation, negative = inhibition, hits mostly activators; 320,000 tested, 2.8% active; AID 485297; also: % of control where 0% means no effect; nearly all actives have a fitted effect of over 60% in size
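Cell-based reporter: Huh7 stable for Rab9 promoter-driven luciferase, plated in reduced-serum medium with 10% FBS at 1500 cells/well, compound-treated 24 h at 37 °C, luminescence read after 10 min reagent.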
Luc counter: blocks Kinase-Glo luciferase, a counter-screen artifact; Q27757; Kinase-Glo luciferase, ATP luminescence, 8 min; Potency, µM (series often up to 38.3 µM), for the others: at the highest dose activity change, negative = inhibition, actives largely listed as inhibitors; 200,000 tested, 0.28% active; AID 1379; also: % is scaled to controls: 0 for no effect and ±100 for the full control effect; nearly all actives have a fitted effect of over 60% in size
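Compound is pinned into ATP-containing buffer (10 uM ATP, imidazole pH 7.2, 7 mM MgCl2). Kinase-Glo luciferase reagent is then added. Light output is recorded following an 8-min room-temperature incubation.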
FLuc modulator: firefly luciferase modulation, counter-screen for miR-21 project. Potency, µM (doses to about 57.5 µM), inactives show at the top dose activity change, negative = inhibition, actives largely listed as inhibitors. purified FLuc, Km substrates, luminescence inhibition. P08659. 360,000 tested, 6.9% active;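 also: plate controls were vehicle for no effect and reference inhibitor for full effect; nearly all actives have a fitted effect of over 55% in size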
Target sequence (P08659 whole entry, looked up): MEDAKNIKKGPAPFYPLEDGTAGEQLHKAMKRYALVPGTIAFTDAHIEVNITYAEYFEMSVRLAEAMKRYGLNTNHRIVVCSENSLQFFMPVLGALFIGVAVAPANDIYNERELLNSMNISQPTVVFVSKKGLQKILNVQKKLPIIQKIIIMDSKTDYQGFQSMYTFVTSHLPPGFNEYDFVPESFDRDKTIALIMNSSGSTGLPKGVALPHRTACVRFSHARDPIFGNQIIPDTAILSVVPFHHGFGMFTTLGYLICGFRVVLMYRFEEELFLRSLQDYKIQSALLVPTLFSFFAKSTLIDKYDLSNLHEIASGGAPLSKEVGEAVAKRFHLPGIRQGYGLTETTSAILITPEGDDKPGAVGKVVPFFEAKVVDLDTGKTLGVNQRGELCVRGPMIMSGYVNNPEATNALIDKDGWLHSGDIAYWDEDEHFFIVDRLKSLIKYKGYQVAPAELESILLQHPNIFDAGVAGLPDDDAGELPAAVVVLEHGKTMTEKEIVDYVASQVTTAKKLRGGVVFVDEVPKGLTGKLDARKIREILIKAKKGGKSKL
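Purified P. pyralis luciferase, 10 nM final, with Km-level 10 uM D-luciferin and 10 uM ATP in 50 mM Tris acetate pH 7.5, 10 mM Mg acetate, 0.01% Tween-20, 0.05% BSA; 6-point qHTS titration about 60 µM downward; luminescence read.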
SMN2 splice enh: enhancers of SMN2 splice variant expression | HEK293 SMN2-luciferase splicing reporter, luminescence, 30-36 h | AID 1458 | 210,000 tested, 2.8% active | Potency, µM (titrated, usually from 46.1 µM), inactives show at the highest dose activity change, positive = activation, usual class: activators; also: % of control where 0% means no effect; nearly all actives have a fitted effect of over 55% in size
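HEK293 cells carry an SMN2 […]–luciferase reporter in which exon 7 inclusion puts luciferase in frame. Cells were plated 10-12 h before compound addition, then incubated 30-36 h at 37C. ONE-Glo luminescence was read; sodium butyrate at 4.5 mM final served as control.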
NPC1 promoter act: activates the NPC1 promoter; Potency, µM (titrated, usually from 9.22 µM), for the others: at the highest dose activation, actives largely listed as activators; 320,000 tested, 2.4% active; Huh7 NPC1 promoter luciferase reporter, 24 h; also: % of control where 0% means no effect; nearly all actives have a fitted effect of over 60% in size
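Huh7 cells stably carrying NPC1 promoter–luciferase, plated in Opti-MEM with 10% FBS for 2 h, were exposed to compound in DMSO for 24 h at 37 °C; luciferase reagent was added for 10 min and luminescence read.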
An asterisk follows results filed as active; ? = inconclusive; . = no result given; [ ] = dose if it differs, or a comment. Calls follow the shape of the dose curve; as a rule, active = well fitted curve in the direction sought with a large enough effect; inconclusive = small, poorly fitted or top-dose-only effect, or another doubt; inactive = no such curve, though single readings can be large; an effect the other way counts as inactive or inconclusive. Potency is read from the fitted curve at half-maximal effect.

SMILES	Rab9 prom act	Luc counter	FLuc modulator	SMN2 splice enh	NPC1 promoter act
C=C1C=C(C(F)F)n2ncc(C(=O)NCc3ccccc3Cl)c2N1	.	.	-1%	.	.
CCOC(=O)Cn1nc(/C=C/c2ccc(C(C)C)cc2)ccc1=O	13%	-1%	11µM*	-11%	22%
CCOC(=O)CSc1nc2ccc(N)cc2s1	0%	1%	19µM*	4%	-2%
Cc1ccc(/C=C/C(=O)Nc2ccc(Oc3ccccc3)cc2)o1	1%	0%	6µM*	-47%	-5%
CCOC(=O)Cc1csc(NC(=S)NC(=O)c2cc(OC)cc(OC)c2)n1	-7%	0%	-12%	-7%	-2%
O=C(Nc1sc2c(c1C(=O)O)CCCCC2)c1cccnc1	28%	.	17µM*	.	25%
CC1CC1c1ccc(/C=C(\C#N)C(=O)Nc2ccc(Cl)cc2)o1 (stereo not drawn)	3.5µM*	-4%	4.8µM*	8.9µM*	3.5µM*
O=c1cc(-c2ccccc2O)oc2cc(O)cc(O)c12	.	2%	.	.	.
O=C(NCSc1ccccc1)c1ccccc1	1.4µM*	.	11µM*	.	2.5µM*
O=C(CSc1nc2ccccc2nc1Cc1ccc(F)cc1)Nc1ccc2c(c1)OCO2	.	.	-1%	.	.
Cc1cc(C)cc(N2C(=O)N(Cc3cccc(F)c3)c3ccccc3S2(=O)=O)c1	.	.	-2%	.	.
Cc1cccc(-c2nc(-c3ccncc3)no2)c1	1.4µM*	.	3µM*	.	1.6µM*
CCCOc1ccc(C(=O)Nc2cccc(-c3nc4ccccc4[nH]3)c2)cc1	.	.	4.8µM*	?	.
COc1ccc(C(=O)/C=C/c2ccc(OC)c(O)c2)c(F)c1	-8%	-1%	11µM*	-16%	5%
Cc1cc(C)cc(-n2c(C)nc3cc(C(=O)NCc4ccc(F)cc4)ccc32)c1	.	.	-3%	.	.
COc1ccc(O)c(C(=O)c2cc(SCC(=O)O)c3nc4sc5c(c4c(=O)n3c2)CCCC5)c1	-3%	.	6.7µM*	.	2%
O=C(NCc1ccco1)c1ccc(-c2ccccc2Cl)o1	30%	-6%	17µM*	29%	2%
COc1cc(/C=C2\C(=O)NN(c3ccccc3)C2=O)cc([N+](=O)[O-])c1O	9%	-5%	?	3%	-4%
O=C(NN=C1CCCC1)c1n[nH]c2c1CCC2	24%	?	?	.	13%
O=c1cc(-c2ccc(O)c(O)c2)oc2c1ccc1ccccc12	-2%	.	?	.	-9%
CC(=O)N1CCc2cc(S(=O)(=O)NC(Cc3ccccc3)C(=O)NCc3ccccc3Cl)ccc21 (stereo not drawn)	.	.	-3%	-1%	.
Cc1[nH]c2ccccc2c1/C=N/Nc1nncn1N	?	1%	2.1µM*	20%	6%
O=C(COc1ccc(Cl)cc1)Nc1ccc(NC(=O)c2ccco2)cc1	13%	.	1%	.	16%
COc1ccc(-c2c(C#N)c(SCC(=O)Nc3ccc(C)c(C)c3)nc(C)c2C(=O)Nc2ccccc2)cc1OC	.	.	4%	-5%	.
CC1=NN(c2ccccc2)C(=O)/C1=C/c1c(O)n(-c2ccc(F)c(Cl)c2)[nH]c1=O	?	-2%	2.7µM*	-2%[1.84 µM]	21%
SMILES	Rab9 prom act	Luc counter	FLuc modulator	SMN2 splice enh	NPC1 promoter act
NC(N)=N/N=C/c1ccc(OCc2ccc(Cl)cc2)cc1	?	.	6µM*	.	3.5µM*
CC(CCC#N)[N+](=O)[O-] (stereo not drawn)	.	-3%	.	-7%	.
Cc1ccc(S(=O)(=O)OCCc2ccccc2)cc1	.	0%	.	3%	.
Cc1ccc(-n2c(C)cc(C=C(C#N)C#N)c2C)cc1	1%	-5%	19µM*	-16%	3%
CCc1ccc2nc(NC(=O)c3cc(C)on3)sc2c1	?	-9%	6µM*	?	-5%
CCCc1nnc(NC(=O)c2cc(=O)c3cc(Cl)ccc3o2)s1	.	.	?	0%	.
C=CCn1c(-c2sccc2C)n[nH]c1=S	-5%	0%	-7%	-15%	0%
COc1ccccc1OCC(=O)N(Cc1ccc(N(C)C)cc1)CC1CCCO1 (stereo not drawn)	.	.	5%	0%	.
Cc1cc(C)c(NC(=O)c2ccc3c(c2)C(=O)N(Cc2cccnc2)C3=O)c(C)c1	-3%	.	7%	.	1%
